Test results published in PubChem BioAssay AID932 (The Scripps Research Institute Molecular Screening Center, 2007).
The whole screen tested about 200,000 compounds, of which about 5,100 (2.5%) were called active. The entries come from a sample that favours actives as a whole. Unmarked numbers belong to inactive results.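 The calls were made as follows: active = activation above the screen-wide mean activation plus 3 SD (cut at about 130% in these data); inactive = the rest.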

test: potentiators of IFN-gamma driven STAT1 reporter – cell-based, HTS, luciferase reporter, primary screen (AID 932); details: NIH 3T3 STAT1-luciferase reporter, luminescence, at 5.5 µM, hits give high values, 100% = IFN-gamma alone, no compound;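 also: raw ratio to IFN-gamma control signal so 100% means no change and 0% no light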

SMILES | activation (% of control)
COCCNC(=O)C(OC(=O)c1cccs1)c1ccc(F)cc1 (stereo not drawn) | 93.1%
COc1ccc(-c2csc(NC(=O)COC(=O)c3ccc(Br)o3)n2)cc1 | 129% (active)
CN(C)S(=O)(=O)c1ccc(N2CCCC2=O)c([N+](=O)[O-])c1 | 108%
CC(OC(=O)CNS(=O)(=O)/C=C/c1ccccc1)C(=O)Nc1ccc(S(=O)(=O)N2CCCC2)cc1 (stereo not drawn) | 89%
Cn1c(SCC(=O)NC2CCCCC2)nnc1-c1ccc(N)cc1 | 101%
Cc1nn(-c2ccc([N+](=O)[O-])cc2)c(N)c1-c1ccccc1 | 164% (active)
Cc1ccc(N/C=C/C(=O)c2ccccc2)cc1C | 142% (active)
N/C(=N\OC(=O)CCC1CCCCC1)c1ccccn1 | 130% (active)
Cc1cccc(N=C2NN=C(c3c[nH]c4ccccc34)CS2)c1 | 106%
O=[N+]([O-])c1cccc(Nc2c3ccccc3nc3ccccc23)c1 | 98%
CCOC(=O)N1CCC(NC(=O)c2ccc3nc(N4CCOCC4)sc3c2)CC1 | 102%
Cn1cc(/C=C/c2nc3ccccc3c(=O)n2-c2cccc([N+](=O)[O-])c2)c2ccccc21 | 85.4%
c1ccc(CN2CCC(N=C3NN=C(c4ccc5c(c4)OCCO5)CS3)CC2)cc1 | 114%
CCOC(=O)c1sc2nc(SC)nc(-c3ccccc3)c2c1N | 90%
CN1CCN(C(=O)/C(=C\c2ccc3c(c2)OCO3)NC(=O)c2cccs2)CC1 | 98.7%
C/C(=N/NS(=O)(=O)c1ccccc1)c1ccc(NC(=O)C(F)(F)F)cc1 | 105%
O=C(CN1C(=O)c2cccc3cccc(c23)C1=O)N1CCCCC1 | 89.3%
Cc1cc(Br)ccc1NC(=O)C1CCCO1 (stereo not drawn) | 107%
CCOc1ccc(S(=O)(=O)Nc2ccncc2)c(C)c1C | 97%
COc1cccc(C(=O)Nc2ccc(N3CCCC3)cc2)c1 | 127%
O=C(Nc1ccc2c(c1)C(=O)OC2)Nc1cccc2ccccc12 | 93.7%
CN(C)c1ccnc2sc3c(=O)n(Cc4ccccc4)cnc3c12 | 78.3%

SMILES | activation (% of control)
Cc1ccc(/C=N/NC(=O)CSc2nc3ccccc3o2)cc1 | 111%
O=c1c(-c2ccccc2)coc2c(CN3CCOCC3)c(O)ccc12 | 100%
CCN(CC)S(=O)(=O)c1ccc(NC(=O)c2cccnc2Cl)c(NC(=O)c2cccnc2Cl)c1 | 88.7%
O=C(Nc1ccc(C(=O)O)cc1)/C(=C/c1ccc([N+](=O)[O-])cc1)NC(=O)c1ccccc1 | 94.6%
Cc1nc(Cl)c2oc3ccccc3c2n1 | 103%
Cc1ccc(-c2cn3cc(C)ccc3n2)cc1 | 12.9%
Brc1ccc2nc(N3CCCC3)sc2c1 | 134% (active)
Cc1ccc(-c2csc(NNC(=O)c3ccccc3)n2)cc1 | 102%
CC(=O)c1sc(N/N=C\c2ccc(C)cc2)nc1C | 166% (active)
O=C(NCCc1c[nH]c2ccccc12)c1cc2ccccc2oc1=O | 143% (active)
Cc1cccc(NC(=O)c2cc(N3C(=O)CCC3=O)ccc2Cl)n1 | 98.4%
O=C(Nc1ccc(Br)cn1)c1ccc([N+](=O)[O-])cc1Cl | 142% (active)
COc1ccc2nc(Nc3nc(-c4ccncc4)cs3)sc2c1 | 140% (active)
Cc1oc2cc([N+](=O)[O-])c(O)c([N+](=O)[O-])c2c1C(=O)c1ccc(Br)cc1 | 94%
CC1=NN(c2ccccc2)C(=O)C1C(=O)c1ccc([N+](=O)[O-])cc1 (stereo not drawn) | 94.7%
COc1ccc(/C=C/C(=O)Nc2cccnc2)cc1OC | 112%
COC(=O)COc1cccc2c(=O)n(CC(=O)NCCc3ccc(OC)c(OC)c3)ccc12 | 100%
CC(C)(C)NS(=O)(=O)c1ccc(NC(=O)NC2CCCCC2)cc1 | 103%
CC(=O)Nc1ccc(/C=N/NC(=O)c2cccs2)cc1 | 136% (active)
CNC(=O)CSc1nnnn1-c1ccc(C)cc1C | 97.7%
O=C(/C=C/c1cnc2ccccc2n1)NC1CCCCCC1 | 142% (active)
C=CCNC(=O)/C=C/c1ccc(C(C)C)cc1 | 120%

SMILES | activation (% of control)
CCc1cc2c(=O)c(-c3ccc(F)cc3)c(C(F)(F)F)oc2cc1OCC(=O)O | 97.7%
CSc1ccc(C#N)cc1NC(=O)c1cccc(Cl)c1 | 106%
CCOC(=O)c1ccccc1N1C(=O)C2Sc3[nH]c(=O)sc3C(/C=C/c3ccccc3)C2C1=O (stereo not drawn) | 114%
CCOC(=O)c1c(C)n(C)c2ccc(OC)c(NS(=O)(=O)CC)c12 | 111%
CCN1CCC2(CC1)N=C(c1ccc(F)cc1)C(=S)N2C(=O)c1ccc(C)cc1 | 111%
Cc1ccc(NC(=S)NCc2ccccc2Cl)c(C)c1 | 96.8%
CCOC(=O)c1cc2c(=O)n3ccccc3nc2n(CC(C)C)c1=NC(=O)c1c(-c2c(F)cccc2Cl)noc1C | 89.8%
Cc1ccc(NC(=O)CCOc2ccccc2)cc1S(=O)(=O)Nc1ccccc1Cl | 98.8%
COc1ccc(-c2ccc(CCC(=O)O)n2-c2ccc(O)cc2)cc1 | 101%
CC(=O)c1sc(NC(=O)C2=NN(c3ccccc3)C(=O)CC2)nc1C | 98.2%
O=C(Cn1c(-c2cncs2)nc2ccccc21)NC1CCCC1 | 103%
Cc1c(C(N)=O)sc2ncn(CCOc3ccccc3)c(=O)c12 | 116%
Cc1ccc(C)c(NC(=O)CCC(=O)NNC(=O)c2cccs2)c1 | 101%
Cc1cccc(N2CCN(S(=O)(=O)c3ccc4[nH]c(=O)c(=O)[nH]c4c3)CC2C)c1 (stereo not drawn) | 99.2%
CN1CCCC(OC(=O)COc2ccc(Br)cc2)C1 (stereo not drawn) | 101%
CCOC(=O)C1(CCOC)CCN(Cc2ccc(C(=O)OC)cc2)CC1 | 106%
O=C(Nc1ccc(Sc2ccc(Br)cc2)cc1)c1ccco1 | 93.9%
CC(C)(C)NC(=O)Cn1nnc(-c2ccccc2Cl)n1 | 142% (active)
O=C(c1cnn(-c2ccc(Cl)cc2)c1)c1ccccc1O | 137% (active)
CCCCCC(=O)Nc1ccc(-c2cn3cccnc3n2)cc1 | 103%
O=c1c2c(nc3n1CCCCC3)sc1c(O)cccc12 | 104%
CCN1CC(CN(C)Cc2nc(-c3ccc(Cl)cc3)no2)CC1=O (stereo not drawn) | 96.3%

SMILES | activation (% of control)
O=C(Nc1ccc2c(c1)OCCO2)c1ccc(Cl)c(S(=O)(=O)N2CCCCC2)c1 | 96.8%
O=C(O)CC1S/C(=N\N=C/c2ccccc2O)N(c2ccc(O)cc2)C1=O (stereo not drawn) | 102%
Clc1cccc(N=C2NN=C(c3ccc4c(c3)OCCO4)CS2)c1 | 148% (active)
CN(CC(=O)NCCc1ccccc1)S(=O)(=O)c1cnc[nH]1 | 95.9%
COC(=O)c1c(C)[nH]c(C(=O)/C=C/c2ccc(Cl)cc2)c1C | 98.9%
Cc1ccccc1-c1nc(C#N)c(NCc2ccco2)o1 | 98.1%
O=C(Nc1ccncc1)c1c(F)cccc1F | 105%
COCCOC(=O)c1c(C)oc2cc(Br)c(OCC(N)=O)cc12 | 94.5%
O=C(NNC(=O)C1C2CCC(C2)C1C(=O)O)c1ccc(Cl)cc1 (stereo not drawn) | 110%
Cc1ccc(NC(=S)N(CCN(C)C)Cc2cccs2)cc1C | 97.2%
O=C1C(C=NCC2CCCO2)=C(O)c2ccccc21 (stereo not drawn) | 137% (active)
COc1ccc(-c2csc(-c3cccs3)n2)cc1OC | 182% (active)
Cc1ccc(C(=O)N/C(=C\c2cccs2)C(=O)NCCc2ccccn2)cc1C | 103%
CC1CN/C(=C\C(=O)c2ccc(Br)cc2)C(=O)N1 (stereo not drawn) | 172% (active)
O=C(CSCc1ccc(Cl)cc1)N1CCCCC1 | 121%
COc1ccc(C=Nc2cccc3ncccc23)cc1 | 99.7%
CN(C)c1ccnc2sc(C(=O)c3ccccc3)c(N)c12 | 153% (active)
CCOC(=O)C1CCN(CCC(=O)Nc2cccc(C)c2)CC1 | 98.8%
COc1ccc(-c2cc(C(=O)NC(Cc3c[nH]c4ccccc34)C(=O)O)c(C)o2)cc1OC (stereo not drawn) | 93.3%
O=C(COC(=O)/C=C/c1nc2ccccc2s1)Nc1ccccc1Oc1ccccc1 | 95.5%
CCOC(=O)c1ccc(NC2Nc3cc(C)nn3S2)cc1 (stereo not drawn) | 102%
CCN(/N=C/c1ccccc1)c1cc(=O)n(C)c(=O)[nH]1 | 98.7%

SMILES | activation (% of control)
COc1cc(OC)c(C(=O)OCC(=O)N2CC(=O)Nc3ccccc32)cc1OC | 97%
c1ccc(CSc2nnc(-c3ccco3)n2Cc2ccccc2)cc1 | 144% (active)
Cc1ccnc(NC(=O)c2ccc(NC(=O)c3ccco3)cc2)c1 | 129% (active)
O=C(/C=C/NCc1ccc(F)cc1)c1ccccc1 | 117%
Cc1ccccc1Nc1nc(N)nc(CSc2ccccc2)n1 | 183% (active)
COc1ccc(NC(=O)CN2C(=O)C(c3ccccc3)=NC23CCCCCC3)cc1OC | 104%
Cc1ccc(C(=O)CNc2ccc(F)cc2)cc1 | 111%
COc1ccc(Cc2nnc(NC(=O)c3cc(OC)c(OC)c(OC)c3)s2)cc1OC | 89.1%
O=C(/C=C/c1ccco1)Nc1cccc(-c2nc3ccccc3[nH]2)c1 | 119%
COc1ccc(C)cc1NC(=O)CSc1nnc(CC(=O)Nc2ccccc2F)n1C | 92.1%
O=C(CSc1nnnn1-c1ccc(O)cc1)N1N=C(c2ccc3ccccc3c2)CC1c1ccccc1 (stereo not drawn) | 110%
Cc1cc(C)nc(N2CCC(C(=O)Nc3ccc4c(c3)OCCO4)CC2)n1 | 101%
COc1cc2c3c(c1)/C(=C1/SC(=S)NC1=O)C(=O)N3C(C)(C)C=C2C | 98.1%
CCOc1ccc2c(c1)C(c1ccc(C)cc1)=NNC(c1ccc(C)cc1)=N2 | 131% (active)
Cc1ccc(C(=O)NC(=S)Nc2ccccc2C)cc1 | 130% (active)
Cc1ccccc1CC1(CO)CCCN(C(=O)c2cc(-c3ccccc3)no2)C1 (stereo not drawn) | 104%
O=C(COc1ccccc1Cl)Nc1ccc(C(=O)c2ccc(C(=O)O)cc2)cc1 | 98%
O=C(/C=C\NCC(=O)c1ccccc1)c1ccccc1 | 104%
Cc1ccc(-n2c(SCC(=O)N3c4ccccc4Sc4ccccc43)nnc2-c2ccncc2)cc1 | 109%
O=C(Nc1nc2ccccc2s1)c1ccc2c(c1)OCO2 | 130% (active)
